Most compounds without a hit are left out; they make up all but 2.8% or so of the library.
EWS-Fli block – inhibitors of EWS/Fli oncoprotein transcriptional activity; A673 NR0B1-luciferase reporter, viability-normalised; inhibition, % at 12.6 µM; actives 0.67% (n = 350,000);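 active = mean inhibition of at least 50% after viability correction, with every replicate also passing that limit; inconclusive = mean reaches 50% but only one of two replicates passes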;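 also: firefly luciferase signal divided by Alamar Blue viability fluorescence both relative to DMSO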
PAX8 reporter – PAX8 transcriptional activity inhibition. RMG-I TPO-luciferase reporter, SteadyGlo, 24 h. inhibition, % at 12.6 µM. actives 1.2% (n = 360,000). AID 652154;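 active = mean replicate inhibition at least 60% with every replicate also reaching 60%; inconclusive = only one of the two criteria is met; inactive = mean below 60% and not all replicates reaching 60%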;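 also: luciferase light reporting Pax8 driven TPO promoter activity; plate controls were median of neutral control wells for no effect and mitoxantrone controls for full effect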
LGR2 antag – blocks bursicon-induced cAMP signaling via Drosophila LGR2 | inhibition, % at 9.99 µM | HEK293 LGR2, CRE-luciferase, bursicon-stimulated, 4 h | actives 0.35% (n = 380,000);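 active = drop in luminescence signal, shown as inhibition above about 50% in the replicate tests, limit read from the data, passing the limit was not always enough; inconclusive = probably only some replicates passing the limit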;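 also: agonist challenge used bursicon conditioned medium at about half maximal strength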
TROY signal inh – inhibitors of TROY-dependent NF-kB signaling; Q293 LMP1-TROYcd NF-kB luciferase reporter, 4 h; inhibition, % at 10 µM; actives 0.98% (n = 360,000);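 active = compounds whose plate-normalised and pattern-corrected inhibition of the luciferase reporter signal at the single screening dose is 50% or more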
TWEAK Fn14 block – TWEAK-Fn14 signaling inhibition | TWEAK-stimulated Fn14 reporter cells, luciferase luminescence, 8 h | inhibition, % at 10 µM | actives 2% (n = 360,000); in the data active = inhibition above about 50%
Active calls of the source: *; ? = inconclusive; . = not tested or not shown; ! = a repeat was not active.

SMILES	EWS-Fli block	PAX8 reporter	LGR2 antag	TROY signal inh	TWEAK Fn14 block
C[C@H](CO)N1C[C@H](C)[C@@H](CN(C)S(=O)(=O)c2ccc(F)cc2)OCCCC[C@H](C)Oc2ccc(NS(=O)(=O)c3cccs3)cc2C1=O	-3.6	43.5	4.0	.	.
CCCCCCOC(=O)Cc1c(C)nc(N)[nH]c1=O	3.2	18.9	-4.6	-7.6	56.3*
O=C(Nc1cccc(C(F)(F)F)c1)Nc1ccc(N2CCCC2)c(S(=O)(=O)Nc2ccccc2Cl)c1	.	89.6*	12.5	40.5	80.3*
O=C(C[C@H]1CC[C@@H]2[C@H](COC[C@H](O)CN2Cc2ccccc2)O1)N1CCOCC1	2.9	-0.1	-4.3	.	.
O=C(NC1Cc2ccccc2C1)[C@H]1N[C@H]2c3cccc(=O)n3C[C@H]2[C@@H]1CO	-4.7	5.2	-13.7	.	.
O=C(CSc1nnc2c(n1)[nH]c1ccccc12)N1CCCCC1	-13.6	-7.8	-1.7	11.9	65.3*
CC(C)C#Cc1cnc2c(c1)C(=O)N([C@@H](C)CO)C[C@@H](C)[C@H](CN(C)Cc1cncnc1)O2	-9.1	-14.7	-6.7	.	.
Cc1[nH]c(=O)[nH]c(=O)c1NC(=O)CSc1ncccc1-c1nc2ccccc2[nH]1	-59.9	.	-19.4	53.6*	43.8
Cc1ccc(C(=O)N2N=C(c3ccc(NS(C)(=O)=O)cc3)CC2c2cccs2)cc1 (stereo not given)	10.0	-3.2	11.6	2.7	0.6
O=C(c1ccc(F)cc1)N1C[C@@H]2[C@H](c3ccccc31)[C@H](CO)N2Cc1ccc2c(c1)OCO2	3.8	13.2	3.7	.	.
C[C@@H]1CN([C@@H](C)CO)C(=O)Cc2cc(NS(C)(=O)=O)ccc2O[C@@H]1CN(C)C(=O)Nc1ccc(F)cc1	-11.8	-4.6	17.9	.	.
Cc1ccc(S(=O)(=O)Nc2ccc3c(c2)C(=O)N([C@@H](C)CO)C[C@@H](C)[C@H](CN(C)S(C)(=O)=O)O3)cc1	2.2	.	-7.0	.	.
COc1ccc(C/C(C)=N/NC(=S)Nc2ccccc2F)cc1	-55.7	-215.0	-32.7	78.7*	70.9*
C[C@@H](NC(=O)[C@@H]1[C@@H](CO)[C@@H]2Cn3c(ccc(C4=CCCC4)c3=O)[C@H]1N2C(=O)C1CC1)c1ccccc1	3.9	-14.3	7.0	.	.
COc1ccc(OC)c(-c2cnc(OC(C)(C)C)nc2OC(C)(C)C)c1	71.0*	10.7	23.5	1.5	1.1
Cn1c(NCCN2CCOCC2)nc2c1c(=O)n(Cc1cccc(Cl)c1)c(=O)n2C	.	.	.	.	80.0*
Cc1ccc(-c2csc(NC(=O)c3ccc(-c4ccccc4)cc3)n2)o1	.	.	.	48.6	67.5*
O=C(O)C[C@@H]1C=C[C@@H](NC(=O)Nc2ccccc2)[C@H](CO)O1	0.6	-0.8	5.1	.	.
COc1ccc2c3c(n(C)c2c1)[C@@H](CO)N(Cc1ccc(F)cc1)CC31CCN(CC2CC2)CC1	-3.1	.	-3.9	.	.
CCNC(=S)Nc1ccc(Cl)cc1	-8.8	20.6	.	-6.8	7.5
O=C1/C(=C\c2ccc(O)cc2)SC(=S)N1Cc1ccccc1	13.6	-15.5	-26.1	21.7	15.4
COc1ccc(Cl)cc1C(=O)OCC(=O)Nc1cccnc1Cl	0.0	4.0	-2.0	-21.9	-36.8
COC(=O)c1c(C)[nH]c(C(C)=O)c1C	.	.	11.9	-21.9	14.4
COc1ccc2c(c1)CC/C(=C\c1ccc(OC)c(Cn3cccn3)c1)C2=O	.	.	.	43.5	58.7*
Oc1ccc(CCNc2c3ccccc3nc3ccccc23)cc1O	70.5*	-70.6	38.8	-28.9	-25.7
SMILES	EWS-Fli block	PAX8 reporter	LGR2 antag	TROY signal inh	TWEAK Fn14 block
CC(C)Oc1ccc(CSc2ncn[nH]2)cc1	-45.6	-90.9	-13.0	-18.6	-15.8
O=C(N/N=C/c1c[nH]c2ccccc12)c1cc(-c2ccccc2)n[nH]1	-14.2	4.9	.	-2.0	17.3
C=CCSc1nnc(NC(=O)C2CC(=O)N(c3ccc4c(c3)OCCO4)C2)s1 (stereo not given)	10.8	80.6*	-3.5	12.8	8.4
Cc1cc(O)c(-c2cc(O)c(C)cc2O)cc1O	69.7*	?	18.7	-1.4	20.8
C[C@H]1CN([C@@H](C)CO)C(=O)c2cc(C#Cc3ccncc3)cnc2O[C@H]1CN(C)CC1CCCC1	-15.8	-9.9	4.0	.	.
COc1ccc(-c2ccc([C@H]3[C@H](CO)N4C(=O)CN(C(=O)c5ccccn5)C[C@@H]34)cc2)cc1	1.6	-13.3	2.5	.	.
Cc1ccc(O)c(-c2[nH]ncc2C(=O)c2ccc(Br)cc2)c1	4.3	8.1	-5.0	65.0*	16.5
Cc1csc(NC(=O)c2cc3c(s2)CCC3)n1	.	.	.	-46.7	68.0*
CCCC(C)c1nnc(NC(=O)CCS(=O)(=O)c2ccccc2)s1 (stereo not given)	-8.3	26.3	10.8	3.8	57.2*
Cc1nnc(SCC(=O)Nc2ccc(-c3nc4ccccc4s3)cc2)s1	5.1	-247.9	.	54.7*	77.4*
C[C@@H]1CN([C@@H](C)CO)C(=O)c2cccc(NC(=O)Nc3ccc(C(F)(F)F)cc3)c2O[C@@H]1CN(C)CC1CC1	0.3	45.7	16.4	.	.
COc1cccc(N(C(=O)c2ccco2)c2nc(-c3sc(NC(=O)c4ccco4)nc3C)cs2)c1	20.0	99.4*	14.3	22.3	-0.2
On1ccccc1=S	51.5*	99.8*	20.8	68.6*	105.7*
Cn1cc(CNCc2cnc3ccccn23)c(-c2ccc(Oc3ccccc3)cc2)n1	8.4	16.3	-18.3	30.9	22.4
CCCNC(=O)Nc1ccc2c(c1)C(=O)N(C)C[C@H](OC)[C@@H](C)CN(C(=O)C1CCOCC1)[C@@H](C)CO2	-7.5	-5.6	6.9	.	.
CC1=NN(c2ccccc2)C(=O)/C1=C/C=C/c1ccccc1	.	-2.2	2.4	27.3	95.2*
CN(C)C(=O)N1CCN(S(=O)(=O)c2ccc3ccccc3c2)CC1	3.7	14.7	-6.4	-8.5	101.1*
COc1cc2c(c(OC)c1OC)-c1ccc(N(C)CC(OC)OC)c(=O)cc1[C@@H](NC(C)=O)CC2	60.0*	98.9*	-11.6	21.0	16.4
OCCC1CN(Cc2cc(F)ccc2-n2cccn2)CCN1C1CCCC1 (stereo not given)	-5.0	-6.7	-12.0	8.3	91.2*
